In PubChem BioAssay (EPA / NIEHS):
Inconclusive results are not listed. The source made the active and inactive calls. How the source made its calls, unless noted: active means hit-call score of the fitted dose curve at least 0.9, where 1 is the maximum; inactive means score below 0.9.

Columns and labels:
[1] = CCTE_Shafer_MEA_dev_firing_rate_mean: CCTE's Neural Network Formation Assay for Mean Firing Rate, Shafer Lab (AID 2284031)
Outline: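 Steps: seed rat cortical cells (1.5 x 10^5/well) with laminin on PEI-coated MEA; dose day 0; record DIV 5/7/9/12, full media and compound exchange after DIV 5 and 9 recordings; compute well-mean firing rate AUC.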

[2] = CCTE_Shafer_MEA_dev_per_burst_spike_percent: CCTE's Neural Network Formation Assay for Percent of Spikes in a Burst, Shafer Lab (AID 2284032)
Outline: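 Value is trapezoidal AUC over recordings on days 5, 7, 9 and 12 of the well-mean fraction of spikes falling in single-electrode bursts; rat cortical cultures exposed continuously from plating, treatment renewed DIV 5 and 9, fitted downward against DMSO.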

[3] = CCTE_Shafer_MEA_dev_active_electrodes_number: CCTE's Neural Network Formation Assay for Number of Active Electrodes, Shafer Lab (AID 2284040; active means hit-call score of the fitted dose curve at least 0.9, where 1 is the maximum)
Outline: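 Counts electrodes per well firing at least 5 spikes/min, recorded on days 5, 7, 9 and 12 in rat cortical cultures dosed continuously from plating (treatment refreshed DIV 5, 9). Value is the area under the curve over recordings, fitted downward relative to DMSO.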

[4] = CCTE_Shafer_MEA_dev_burst_rate: CCTE's Neural Network Formation Assay for Burst Rate, Shafer Lab (AID 2284042)
Outline: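 Rat primary cortical cultures on PEI/laminin MEA; compound from plating, re-dosed at DIV 5, 9 media change. Single-electrode bursts/recording length, well mean of active electrodes; AUC over DIV 5–12 recordings; loss-of-signal vs DMSO.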

[5] = CCTE_Shafer_MEA_dev_bursting_electrodes_number: CCTE's Neural Network Formation Assay for Number of Bursting Electrodes, Shafer Lab (AID 2284043; active means hit-call score of the fitted dose curve at least 0.9, where 1 is the maximum)
Outline: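 Number of electrodes reaching ≥1 burst every 2 min was recorded at DIV 5, 7, 9 and 12 and collapsed as trapezoidal area under the curve. Cultures were rat cortical neurons on MEA plates, dosed continuously from plating with medium and treatment refreshed on DIV 5 and 9.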

[6] = CCTE_Shafer_MEA_dev_per_burst_interspike_interval: CCTE's Neural Network Formation Assay for Burst Interspike Interval, Shafer Lab (AID 2284044)
Outline: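 Spontaneous activity of maturing rat cortical networks is recorded on DIV 5, 7, 9 and 12 under chronic compound exposure beginning at plating. Endpoint: burst interspike interval well-mean, collapsed into trapezoidal AUC and fitted in the negative direction relative to DMSO.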

[7] = CCTE_Shafer_MEA_dev_burst_duration_mean: CCTE's Neural Network Formation Assay for Mean Burst Duration, Shafer Lab (AID 2284045)
Outline: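 Mean single-electrode burst duration (first to last spike), averaged over bursting electrodes per well, then integrated as area-under-curve across recordings at days 5, 7, 9 and 12. Rat cortical cultures on MEAs, compound present from plating, refreshed at feeds.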

[8] = CCTE_Shafer_MEA_dev_interburst_interval_mean: CCTE's Neural Network Formation Assay for Mean Interburst Interval, Shafer Lab (AID 2284046);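 further: well-mean interburst interval of bursting electrodes as AUC over four recording days; curve fitted for decrease in interburst interval relative to DMSO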
Outline: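 Rat cortical neurons, 1.5 x 10^5 cells/well, 48-well MEA; compound from day 0 through DIV 12, media and treatment renewed DIV 5/9. Recordings DIV 5, 7, 9, 12; well-mean interburst interval → trapezoidal AUC, loss direction vs DMSO.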

[9] = CCTE_Shafer_MEA_dev_inter_network_spike_interval_mean: CCTE's Neural Network Formation Assay for Mean Inter-network Spike Interval, Shafer Lab (AID 2284047)
Outline: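 Primary rat cortical neurons on PEI-coated 48-well MEAs (16 electrodes/well) were exposed from plating day 0 to DIV 12, with dosing renewed at DIV 5 and 9. Recordings at DIV 5, 7, 9, 12 were collapsed by trapezoidal AUC, loss-of-signal fit vs DMSO.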

[10] = CCTE_Shafer_MEA_dev_network_spike_peak: CCTE's Neural Network Formation Assay for Mean Number of Electrodes in Network Spike, Shafer Lab (AID 2284049);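 further: fitted for loss of signal meaning fewer electrodes in network spikes than DMSO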
Outline: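 Rat cortical primary culture, 1.5 x 10^5 cells/well, 48-well MEA (16 electrodes/well). Dosing day 0 through DIV 12, full media/compound exchange DIV 5, 9. AxIS adaptive spike detection; AUC over days 5/7/9/12; loss-of-signal vs DMSO.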

[11] = CCTE_Shafer_MEA_dev_spike_duration_mean: CCTE's Neural Network Formation Assay for Mean Spike Duration, Shafer Lab (AID 2284051);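 further: mean network spike duration pooled as area under curve over DIV 5 to 12 recordings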
Outline: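 Rat cortical primary cultures, 48-well MEA (16 electrodes/well); compound from plating, renewed DIV 5, 9. Network spike duration (AxIS adaptive detector) recorded DIV 5/7/9/12, combined as trapezoidal AUC; loss direction vs DMSO.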

[12] = CCTE_Shafer_MEA_dev_network_spike_duration_std: CCTE's Neural Network Formation Assay for Standard Deviation of Network Spike Duration, Shafer Lab (AID 2284052);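 further: hits are decreases in network spike duration SD versus DMSO vehicle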
Outline: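 Rat cortical cultures, 1.5 x 10^5 cells/well, exposed continuously from plating to DIV 12 with media/compound renewal at DIV 5, 9. Spontaneous activity recorded DIV 5/7/9/12, AxIS adaptive spike detector; AUC across days; negative direction vs DMSO.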

[13] = CCTE_Shafer_MEA_dev_per_network_spike_spike_number_mean: CCTE's Neural Network Formation Assay for Mean Number of Spikes in a Network Spike, Shafer Lab (AID 2284053)
Outline: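 Rat cortical primary cultures on 48-well MEA; compound from day 0, re-dosed with full media change DIV 5, 9. Recorded DIV 5, 7, 9, 12; spikes in 0.05 s window at network-spike peak ÷ total network spikes; AUC; loss vs DMSO.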

[14] = CCTE_Shafer_MEA_dev_per_network_spike_spike_percent: CCTE's Neural Network Formation Assay for Percent of Spikes in a Network Spike, Shafer Lab (AID 2284054)
Outline: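 Metric: fraction of spikes falling in a 0.05 s window at network-spike peaks. Recordings were made on days 5, 7, 9 and 12 and collapsed by trapezoidal AUC. Cultures were rat cortical neurons on MEA plates, dosed continuously from plating, re-dosed at media changes.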

[15] = CCTE_Shafer_MEA_dev_LDH: CCTE's Lactate Dehydrogenase Assay for Cytotoxicity in the Neural Network Formation Assay, Shafer Lab (AID 2284068; active means hit-call score of the fitted dose curve at least 0.9, where 1 is the maximum;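 further: exposure for twelve days from plating with re-dosing on DIV 5 and 9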)
Outline: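 Rat cortical primary neurons, MEA culture; dosing day 0–12, full medium plus compound exchange DIV 5, 9. Read-out: LDH enzyme activity, spectrophotometric. DMSO = negative control/baseline; signal loss → cytotoxicity.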

[16] = CCTE_Shafer_MEA_dev_AB: CCTE's Alamar Blue Assay for Cytotoxicity in the Neural Network Formation Assay, Shafer Lab (AID 2284083; active means hit-call score of the fitted dose curve at least 0.9, where 1 is the maximum;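 further: resazurin reduction fluorescence as viability of cultured neurons; twelve days of exposure from plating with re-dosing on DIV 5 and 9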)
Outline: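 Rat cortical primary cultures, 1.5 x 10^5 cells/well on MEA; continuous compound exposure over 12 days of network development, re-dosed with full medium change DIV 5 and 9. Alamar Blue fluorescence; loss of signal = cytotoxicity vs DMSO baseline.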

[17] = CCTE_Shafer_MEA_dev_mutual_information_norm: CCTE's Neural Network Formation Assay for Mutual Information Normalization, Shafer Lab (AID 2284091)
Outline: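 Shared information across electrodes, tracked on days 5, 7, 9 and 12 of network development and collapsed as trapezoidal area under the curve. Rat cortical cultures were treated continuously from plating, with treatment renewed at feeds on DIV 5 and 9; DMSO baseline, negative-direction fit.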

[18] = CCTE_Shafer_MEA_dev_correlation_coefficient_mean: CCTE's Neural Network Formation Assay for Mean Correlation Coefficient, Shafer Lab (AID 2284093)
Outline: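 Rat cortical cultures, 1.5 x 10^5 cells/well, dosed from day 0 for 12 days. Spontaneous spikes recorded DIV 5/7/9/12; electrode-pair correlation coefficients averaged, AUC taken. Fit in loss direction vs DMSO.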

[19] = UKN2_HCS_IMR90_neural_migration: University of Konstanz (UKN) Leist Lab Neural Crest Cell Migration Assay in human induced IMR90 Pluripotent Stem Cells (UKN2) (AID 2284204); conditions: actives raise or lower the signal
Outline: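 High-content imaging of calcein-AM and Hoechst stained cells quantifies migration into a stopper-defined gap after 24 h compound exposure. Neural crest cells from IMR90 iPSC migrated 24 h in EGF/FGF N2-S medium before dosing; DMSO baseline.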

[20] = IUF_NPC1b_proliferation_BrdU_72hr: Leibniz Research Institute for Environmental Medicine (IUF) 72-hour Neural Progenitor Cell Bromodeoxyuridine (BrdU) Proliferation Assay (NPC1b) (AID 2284207)
Outline: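 Human fetal cortex-derived (GW 16-19) neural progenitor spheres, 0.25-0.35 mm, one per well in EGF/FGF proliferation medium, exposed to compound for 72 h at 37C, pH 7.2-7.6. BrdU incorporation over the final 16 h read by luminescence ELISA, relative to DMSO.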

[21] = IUF_NPC1a_proliferation_area_72hr: Leibniz Research Institute for Environmental Medicine (IUF) 72-hour Neural Progenitor Cell Proliferation Area Assay (NPC1a) (AID 2284208)
Outline: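 Measured in 3D suspension: each well held one primary hNPC sphere grown with EGF and FGF at pH 7.2-7.6. Compound stayed on for 72 h, then area was imaged; spheres lacking growth factors defined reduced proliferation.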

[22] = IUF_NPC1_viability_72hr: Viability Assessment at 72 hours in the Leibniz Research Institute for Environmental Medicine (IUF) Neural Progenitor Cell Proliferation Assay (NPC1) (AID 2284209)
Outline: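 Spheres of primary human neural progenitors were plated singly in proliferation medium and treated for 72 h. Mitochondrial reduction of resazurin was then measured by fluorescence and analysed against DMSO controls.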

[23] = CCTE_Mundy_HCI_Cortical_Synap_Neur_Matur_NeuriteSpotCountPerNeuriteLength: CCTE's Synaptogenesis and Neurite Maturation Assay in rat cortical cells for Neurite Spot Count per Neurite Length, Mundy Lab (AID 2284210)
Outline: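 Synaptophysin spots per unit neurite length, measured by automated imaging of MAP2/synaptophysin/Hoechst-stained neurons. Cultures from rat cortex received chemical at DIV 7 with media change through DIV 12; glial growth arrested by AraC at DIV 5; DMSO baseline.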

[24] = CCTE_Mundy_HCI_Cortical_Synap_Neur_Matur_BPCount: CCTE's Synaptogenesis and Neurite Maturation Assay in rat cortical cells for Branch Point Count, Mundy Lab (AID 2284211)
Outline: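 HCI read-out of branch points from MAP2/synaptophysin/Hoechst immunofluorescence; rat cortical cultures, AraC DIV 5, dosing DIV 7, fixed DIV 12; fit in positive direction vs DMSO baseline.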

[25] = CCTE_Mundy_HCI_Cortical_NOG_NeuriteCount: CCTE's Neurite Outgrowth Assay in rat cortical cells for Neurite Count, Mundy Lab (AID 2284212);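 further: cells fixed about two days after chemical exposure began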
Outline: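 Rat cortical primary cells; compound added 2 h post-plating, 1/10 dilution of working solution. Anti-betaIII-tubulin/AF488 ICC; ArrayScan neurite count vs DMSO.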

[26] = CCTE_Mundy_HCI_Cortical_NOG_NeuriteLength: CCTE's Neurite Outgrowth Assay in rat cortical cells for Neurite Length, Mundy Lab (AID 2284213);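 further: neurites imaged about 48 to 50 h after chemical exposure began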
Outline: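 First, rat primary cortical cells were plated and, 2 h later, given test chemical as a 1/10 dilution. Finally, βIII-tubulin immunostaining enabled automated imaging of neurite length.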

Measured: AC50

CCOP(=O)(OCC)SCSCC
active: [10] 49.8 µM | [14] 90.9 µM | [25] 78.6 µM | [26] 78.3 µM
inactive: all other assays above
